Assay outcomes: PubChem, several laboratories
Shown are actives, neighbours in structure and some others; about 4.7% of the full set was active somewhere.
tim10-1 inh = growth inhibitors of tim10-1 mutant yeast, primary screen, luminescence, uHTS; S. cerevisiae tim10-1 ts strain growth, BacTiter-Glo, 24 h; inhibition, % at 20 µM; actives 2.2% (n = 330,000); AID 463190, 2010;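 active means inhibition of at least 40%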;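 further: mutant grown at 25 °C; 0% = DMSO wells with yeast and 100% = wells holding no yeast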
PfHsp90 set2 = growth inhibition of PfHsp90-expressing yeast, primary screen, antimalarial PfHsp90 inhibitor project, S. cerevisiae, BacTiter-Glo luminescence, single point, set 2 | BacTiter-Glo ATP, 48 h; yeast lacking PDR1 and PDR3 efflux regulators | inhibition, % at 9.4 µM | actives 0.32% (n = 310,000);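 active means every replicate shows inhibition above about 80%, whatever the replicate mean, limit read from the data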;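 further: 0% = DMSO neutral controls and 100% = 20 µM radicicol positive controls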
TIM10 inh = growth inhibitors of isogenic TIM10 control yeast, primary screen, counter-screen for tim10-1 yeast inhibitor project, luminescence, uHTS; S. cerevisiae TIM10 strain growth, BacTiter-Glo luminescence, 24 h; inhibition, % at 10 µM; actives 1.4% (n = 330,000);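 active means inhibition of 40% or more at the single tested concentration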;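 further: wild-type TIM10 isogenic control strain grown at permissive 25 °C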
Calb FLC = C. albicans growth inhibition with fluconazole, primary screen, CaCi-2 strain, Alamar Blue fluorescence; C. albicans CaCi-2 (fluconazole-resistant clinical isolate) + fluconazole, 48 h; growth inhibition, % (no concentration beside the values); actives 0.57% (n = 300,000);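 active means growth inhibition above about 58% in most replicates, limit read from the data, passing the limit was not always enough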;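 further: all wells also contain fluconazole at 8 µg/ml as a sub-toxic cotreatment; 0% = median of DMSO wells and 100% = median of geldanamycin control wells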
SKKanGAS inh = S. pyogenes SKKanGAS growth inhibitors in kanamycin, primary screen, streptokinase expression inhibitor project, SKKanGAS strain, BacTiter-Glo luminescence; inhibition, % at 7.5 µM; actives 1.3% (n = 300,000); 6 h; AID 1662, 2009;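 active means mean replicate score, as percent of positive control median, at least 50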;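 further: strain carries kanamycin resistance gene driven by streptokinase promoter and grows in 40 µg/ml kanamycin; loss of luminescence reflects streptokinase promoter inhibition or plain growth inhibition; 0% = median of DMSO wells and 100% = positive control at its reference dose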
tim23-1 inh = growth inhibitors of tim23-1 mutant yeast, primary screen, luminescence, uHTS | S. cerevisiae tim23-1 growth, BacTiter-Glo luminescence, 24 h | inhibition, % at 20 µM | actives 1.3% (n = 330,000) | AID 463212, 2010;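 active means growth inhibition of the mutant yeast at or above 50%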;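 further: temperature-sensitive mutant grown at 25 °C; plate controls were DMSO-treated mutant yeast for no effect and medium wells lacking yeast for full effect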
TIM10 conf = growth inhibitors of wild-type TIM10 yeast, confirmation, counter-screen for tim10-1 synthetic lethality project, single concentration, luminescence, S. cerevisiae; shares compounds with TIM10 inh; S. cerevisiae tim10 strain growth, BacTiter-Glo luminescence, 24 h; inhibition, % at 10 µM; actives 63% (n = 4,600); AID 463215, 2010;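 active means inhibition of yeast growth at or above a set limit in either of two replicates at 10 µM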;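 further: this counterscreen used the strain with wild-type TIM10; 0% = yeast with DMSO and 100% = medium wells lacking yeast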
tim23-1 confirm = tim23-1 mutant yeast growth inhibitors, confirmation, luminescence, single concentration; shares compounds with tim23-1 inh; S. cerevisiae tim23-1 growth, BacTiter-Glo luminescence, 24 h; inhibition, % at 20 µM; actives 83% (n = 4,400); AID 463218, 2010;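 active means inhibition above about 39% in either of two replicate wells at 20 µM, limit read from the data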;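 further: temperature-sensitive tim23-1 mutant grown at 25 °C; 0% = DMSO wells with yeast and 100% = medium wells without yeast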
Active calls of the source: *; ? = inconclusive; . = no result shown.

SMILES | tim10-1 inh | PfHsp90 set2 | TIM10 inh | Calb FLC | SKKanGAS inh | tim23-1 inh | TIM10 conf | tim23-1 confirm
Cc1ccc(-c2cc(O)cc3sc(=O)oc23)cc1C | 23 | -50 | 53* | 0 | 1 | 71* | 68* | 7
COC(=O)c1ccc(NC2=C(Cl)C(=O)OC2OC(=O)c2ccccc2)cc1 (stereo not drawn) | 36 | -33 | 41* | 20 | -10 | 50* | 25 | 43*
CC(=O)Nc1ccc(SCC(=O)c2cc(C)n(-c3ccccc3)c2C)cc1 | 35 | -28 | 48* | -31 | -2 | 54* | 44* | 53*
CCN(CC(=O)Nc1c(F)cccc1F)C(=O)COc1cccc2c1OC(C)(C)C2 | -9 | . | 3 | 6 | 1 | 4 | . | .
Oc1c(Cl)cc(Cl)cc1C=Nc1ccc(N2CCOCC2)cc1 | 16 | -21 | 66* | -17 | 4 | 74* | 18 | 38*
COc1cc(/C=C(\C#N)C(=O)NCC2CCCO2)ccc1OCC(N)=O (stereo not drawn) | 18 | . | -3 | -27 | 4 | 4 | . | .
Cc1c(NC(=O)c2cnc(Cl)c(Cl)c2)c(=O)n(-c2ccccc2)n1C | 0 | -16 | -11 | -3 | -14 | -3 | . | .
CCOC(=O)/C=c1/s/c(=C/c2ccccc2OC)c(=O)n1CC(=O)N1CCOCC1 | . | 6 | . | . | . | . | . | .
Brc1ccc2ncnc(Nc3cccc4ccccc34)c2c1 | 28 | -43 | 41* | ? | 2 | 73* | 29 | 47*
O=C(Nc1ccc2nc(-c3ccccc3)[nH]c2c1)c1cccs1 | -22 | -26 | 47* | 19 | -6 | 59* | 20 | 69*
N#CC(C(=O)c1ccccc1Cl)=C1SCCCS1 | 31 | -11 | 42* | -23 | -8 | 69* | 40* | 52*
Cc1ccc(C(=O)/C=C/c2ccccc2[N+](=O)[O-])cc1 | 30 | 12 | 50* | -7 | -5 | 59* | 38* | 62*
O=C(Nc1cccc(Cl)c1)N1CCc2ccccc2C1 | 38 | -4 | 64* | -14 | 0 | 65* | 62* | 84*
O=C(/C=C/c1ccccc1)Nc1ccc2c(c1)OCCO2 | 29 | -15 | 46* | 49 | -12 | 54* | 22 | 70*
N#Cc1nc(-c2ccccc2F)oc1NCCc1ccccc1 | 36 | -35 | 66* | 21 | 6 | 57* | 61* | 78*
COc1cc([N+](=O)[O-])cc2sc(NC(=O)c3c(F)cccc3F)nc12 | 37 | -19 | 47* | 13 | 3 | 52* | 44* | 51*
N#C/C(=C\c1ccc(N2CCOCC2)o1)c1nc2ccccc2[nH]1 | 36 | 8 | 42* | -4 | 6 | 54* | 31* | 74*
CCCCNC(=O)c1cn(C)c2ccc(S(=O)(=O)N3CC(C)CC(C)C3)cc2c1=O (stereo not drawn) | -19 | 10 | 8 | -12 | 1 | 6 | . | .
Cc1ccc(CN2C3CCCC2CC(NC(=O)c2ccc(C)cc2)C3)cc1 (stereo not drawn) | -4 | 14 | -2 | -7 | -2 | 6 | . | .
CC(C)Cc1nc2sc3c(c2c(=O)n1N)CC(C(C)C)OC3 (stereo not drawn) | -13 | 11 | -26 | 6 | -5 | 5 | . | .
O=C(Nc1cc(Cl)cc(Cl)c1)c1cnn2cccnc12 | 15 | 12 | 3 | 14 | -1 | -3 | . | .
CC1C(=O)CC(c2ccccc2)N(C)C1c1ccccc1 (stereo not drawn) | 18 | 4 | 16 | -2 | 2 | 24 | . | .
CC(C)c1ccc(NC(=O)N2CCc3ccccc3C2)cc1 | 24 | 12 | 45* | 24 | -9 | 52* | 31* | 50*
Cc1ccc(S(=O)(=O)Nc2cccc3cccnc23)c([N+](=O)[O-])c1 | 23 | . | 46* | 4 | ? | 52* | 35* | 53*
CCN(Cc1nc2ccccc2c(=O)[nH]1)C(=O)c1cccc(S(=O)(=O)N2CCc3ccccc32)c1 | 13 | 8 | 5 | . | . | 18 | . | .
SMILES | tim10-1 inh | PfHsp90 set2 | TIM10 inh | Calb FLC | SKKanGAS inh | tim23-1 inh | TIM10 conf | tim23-1 confirm
Cn1ncc2c(O/N=C(\N)c3ccc(C(C)(C)C)cc3)ncnc21 | 27 | -34 | 79* | -2 | 0 | 55* | 84* | 24
CC(NC(=O)C1CCC(CNS(=O)(=O)c2ccc3c(c2)C(C)(C)C(=O)N3C)CC1)c1ccccc1 (stereo not drawn) | 8 | 11 | 1 | 4 | 2 | 7 | . | .
Cc1cc([N+](=O)[O-])cc(/C=N\NC(=O)C2COc3ccccc3O2)c1O (stereo not drawn) | 14 | -16 | 45* | -45 | 106* | 67* | 36* | 70*
C[C@H](C[C@H](O)[C@H]1OC1(C)C)C1=C2C[C@H](O)C3[C@@]4(C)CCC(=O)C(C)(C)C4CC[C@]3(C)[C@@]2(C)CC1 (stereo partly drawn) | 11 | 23 | 9 | . | . | 37 | . | .
CCOC(=O)c1cnc(-n2nc(C)cc2C)nc1NC1CCCC1 | 39 | -35 | 45* | -8 | 97* | 52* | 51* | 44*
O=C(/C=C\c1ccccc1)Oc1cccc2cccnc12 | 6 | 5 | -1 | -31 | 1 | 43 | . | .
Cc1cccc(NC(=S)NN(Cc2ccccc2)c2ccccc2)c1C | 30 | -12 | 43* | 4 | 8 | 16 | -21 | .
CC(=O)Nc1ccc(O)c(-c2nc3ccccc3s2)c1 | 3 | 4 | 46* | -28 | -17 | 28 | -2 | .
O=C(Nc1ccc(-c2n[nH]c(=S)o2)cc1)c1ccccc1 | 6 | 3 | 6 | -2 | 7 | 6 | . | .
O=C(C1CCCN(S(=O)(=O)c2cccc3nsnc23)C1)N1CC=C(c2ccccc2)CC1 (stereo not drawn) | 15 | -29 | 26 | . | . | 6 | . | .
O=C(c1cccs1)N1CCN(c2nnc(-c3ccccc3)c3ccccc23)CC1 | 27 | . | 43* | 2 | 5 | 51* | -2 | 26
CCNc1nc(N)nc(-c2cc(Cl)ccc2O)n1 | 34 | 52 | 50* | 80* | -8 | 56* | -9 | 37
O=C(CN1C(=O)C2CC=CCC2C1=O)Nc1nnc(SCc2c(Cl)cccc2Cl)s1 (stereo not drawn) | 18 | 7 | -15 | 0 | 26 | -22 | . | .
CCOC(=O)N1CCN(C(=O)CSc2nc(=O)n3ccc(C)cc3n2)CC1 | 4 | -1 | -2 | -2 | -8 | 5 | . | .
O=C(NCc1cccnc1)c1ccc(-c2ccccc2[N+](=O)[O-])o1 | -7 | 24 | 1 | -11 | 2 | 4 | . | .
